Assays:
Settings in all cases: concentration: 1 μM, replicates: in singlicate; n = 1
[1] = test system: CSF1R-autoinhibited
[2] = test system: CSF1R
[3] = test system: CSK
[4] = test system: CSNK1A1L
[5] = test system: CSNK1A1
[6] = test system: CSNK1D
[7] = test system: CSNK1E
[8] = test system: CSNK1G1
[9] = test system: CSNK1G2
[10] = test system: CSNK1G3
[11] = test system: CSNK2A1
[12] = test system: CSNK2A2
[13] = test system: T1, CTK
T1 construct: gene MATK

[14] = test system: DAPK1
[15] = test system: DAPK2
[16] = test system: DAPK3
[17] = test system: T2, DCAMKL1
T2 construct: gene DCLK1

[18] = test system: T3, DCAMKL2
T3 construct: gene DCLK2

[19] = test system: T4, DCAMKL3
T4 construct: gene DCLK3

[20] = test system: DDR1
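Further: KINOMEscan kinase panel screen.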

Structure (SMILES)	%Inh [1]	%Inh [2]	%Inh [3]	%Inh [4]	%Inh [5]	%Inh [6]	%Inh [7]	%Inh [8]	%Inh [9]	%Inh [10]	%Inh [11]	%Inh [12]	%Inh [13]	%Inh [14]	%Inh [15]	%Inh [16]	%Inh [17]	%Inh [18]	%Inh [19]	%Inh [20]
CNc1nccc(-c2c(-c3ccc(F)cc3)ncn2CCCN2CCOCC2)n1 [SB-222516]	0%	0%	0%	2%	0%	8%	19%	4%	10%	4%	6%	5%	0%	0%	0%	15%	8%	0%	19%	0%
Oc1ccc2ncnc(Nc3ccc(OCc4ccccc4)cc3)c2c1 [GI262866]	0%	2%	0%	0%	8%	4%	30%	0%	17%	38%	26%	10%	3%	0%	0%	0%	0%	0%	0%	7%
Cc1cc(N2CCC(NS(=O)(=O)c3ccc(F)cc3)CC2)nc(Nc2cccc(C#N)c2)n1.O=C(O)C(F)(F)F [GSK1653537]	0%	0%	0%	35%	25%	27%	52%	27%	5%	15%	1%	11%	0%	0%	0%	2%	0%	0%	0%	0%
COc1ccc(Nc2nccc(N3CCC(NC(=O)c4cccc(NC(C)=O)c4)C3)n2)cc1 (centres unmarked) [GSK1379732]	49%	1%	0%	7%	0%	13%	16%	9%	0%	24%	0%	1%	0%	0%	13%	18%	0%	0%	7%	0%
Cc1ccc(NC(=O)c2cccc(C#N)c2)cc1-c1ccc(C(=O)Nc2ccncc2)cc1 [GSK1398463]	0%	98.3%	0%	15%	0%	19%	29%	23%	1%	41%	0%	9%	19%	0%	0%	6%	19%	15%	0%	100%
Nc1nc(-c2cccnc2)c(-c2ccnc3ccccc23)s1 [GW684083]	0%	1%	0%	9%	1%	65%	71%	10%	0%	13%	2%	1%	0%	0%	0%	0%	18%	4%	14%	0%
CSc1ccc(NC2=C(c3ccccc3Cl)C(=O)NC2=O)cc1 [SB-342411]	0%	7%	7%	0%	0%	2%	19%	16%	0%	0%	2%	10%	0%	30%	16%	11%	2%	0%	43%	10%
Cl.Cl.c1ccc(-c2cc3ccncc3cc2OC2CCNCC2)cc1 [GSK1122999]	5%	49%	0%	23%	16%	0%	41%	14%	0%	27%	0%	27%	0%	93.5%	66%	98.8%	19%	0%	30%	9%
c1ccc(-c2ccc3c(-c4ccnc(Nc5ccc6c(c5)OCCO6)n4)cnn3n2)cc1 [GW818941]	0%	1%	84%	0%	40%	8%	0%	1%	11%	27%	18%	9%	2%	0%	0%	0%	0%	0%	0%	0%
COc1cc2c(Nc3cccc(NC(=O)c4ccccc4)c3)ncnc2cc1OCCCN1CCOCC1 [GSK223810]	0%	83%	23%	63%	62%	60%	54%	13%	0%	18%	6%	22%	0%	0%	15%	28%	0%	14%	16%	12%
CNc1nccc(-c2c(-c3ccc(F)cc3)ncn2C2CCN(C)CC2)n1 [SB-222903]	0%	0%	0%	38%	95.5%	94%	99.5%	0%	0%	0%	0%	0%	0%	0%	0%	25%	19%	0%	0%	65%
Nc1nc(-c2ccc3c(N)n[nH]c3c2)cc(N2CCCCC2)n1 [GSK2228768]	0%	1%	0%	1%	0%	11%	0%	0%	0%	4%	0%	12%	0%	3%	0%	6%	0%	15%	0%	0%
Fc1ccc(Nc2nccc(-c3c(-c4ccc(Cl)cc4)nn4ncccc34)n2)cc1F [GW829058]	0%	14%	28%	3%	32%	60%	22%	0%	2%	0%	0%	24%	30%	1%	0%	8%	25%	11%	0%	87%
NC(=O)c1sc(-n2cnc3ccccc32)cc1OCc1ccccc1F [GSK1024306]	24%	0%	0%	0%	0%	17%	20%	0%	0%	18%	10%	6%	12%	3%	0%	0%	0%	1%	0%	19%
Cc1ccc(C)c(NC(=O)NCCNc2ccnc(Nc3ccc(F)cc3)n2)c1 [GSK1379878]	15%	7%	100%	0%	11%	0%	33%	0%	0%	24%	5%	0%	0%	0%	0%	11%	19%	0%	0%	1%
COc1ccc(-c2oc3ncnc(N)c3c2-c2ccc(OC)cc2)cc1 [SB-589132]	70%	61%	0%	12%	0%	11%	43%	0%	0%	12%	30%	40%	0%	0%	0%	37%	14%	7%	36%	94.6%

Structure (SMILES)	%Inh [1]	%Inh [2]	%Inh [3]	%Inh [4]	%Inh [5]	%Inh [6]	%Inh [7]	%Inh [8]	%Inh [9]	%Inh [10]	%Inh [11]	%Inh [12]	%Inh [13]	%Inh [14]	%Inh [15]	%Inh [16]	%Inh [17]	%Inh [18]	%Inh [19]	%Inh [20]
Cl.Cn1ccc(-c2cccc(Nc3ccnc4cc(-c5nccs5)ccc34)c2)n1 [GW525701]	29%	0%	0%	5%	0%	12%	21%	5%	0%	0%	0%	0%	0%	17%	0%	2%	13%	0%	26%	52%
O=C(Nc1ccccc1)Nc1ccc(Oc2ccc3nccn3n2)cc1	0%	39%	0%	6%	19%	1%	1%	0%	0%	29%	0%	0%	100%	0%	1%	0%	9%	10%	59%	98.6%
FC(F)(F)c1ccc(-c2nn3ncccc3c2-c2ccnc(Nc3cccc(C(F)(F)F)c3)n2)cc1 [GW828205]	0%	0%	0%	5%	30%	24%	17%	2%	3%	2%	0%	0%	0%	0%	0%	1%	34%	0%	22%	86%
O=C(Nc1ccccc1F)NC1CCN(c2ccnc(Nc3ccc(F)cc3)n2)C1 (centres unmarked) [GSK1379722]	7%	4%	0%	0%	0%	13%	27%	0%	100%	8%	0%	0%	0%	0%	0%	5%	0%	0%	5%	3%
C[C@H]1CC[C@@H](C(=O)Nc2ccccc2)CN1c1cc(-c2ccc3c(N)n[nH]c3c2)nc(N)n1 [GSK2283293]	26%	0%	0%	16%	0%	0%	7%	7%	0%	7%	12%	0%	0%	7%	0%	0%	23%	0%	8%	0%
CN1c2ccc(-c3ccc(C(=O)NCCO)cc3)cc2-c2[nH]ncc2S1(=O)=O	25%	0%	9%	7%	4%	5%	3%	0%	0%	6%	25%	47%	0%	32%	36%	31%	26%	12%	2%	0%
O=C(Nc1n[nH]c2nc(-c3ccco3)c(Br)cc12)c1ccc(CN2CCCC2)cc1.O=C(O)[C@H](O)[C@@H](O)C(=O)O [SB-742352]	0%	71%	0%	0%	0%	0%	0%	0%	0%	0%	0%	29%	15%	0%	0%	0%	0%	0%	28%	19%
Cc1cccc(-c2nc(Nc3ccc4[nH]nnc4c3)c3ccccc3n2)n1 [GW867587]	0%	0%	0%	0%	0%	4%	0%	0%	0%	0%	80%	45%	10%	0%	0%	0%	0%	0%	0%	0%
COc1ccc(NC(=O)Nc2ccc(C)c(-c3ccc(C(=O)Nc4ccncc4)cc3)c2)cc1 [GSK1398475]	0%	93.7%	0%	3%	0%	15%	36%	6%	6%	44%	0%	0%	0%	5%	0%	3%	10%	0%	9%	88%
Nc1nc(-c2ccc3c(N)n[nH]c3c2)cc(N2CCC[C@@H](C(=O)Nc3ccccc3)C2)n1.O=C(O)C(F)(F)F.O=C(O)C(F)(F)F [GSK2288359]	0%	13%	8%	0%	0%	0%	15%	8%	100%	25%	1%	18%	0%	7%	0%	0%	12%	0%	0%	0%
Fc1cccc(COc2ccc(Nc3ncnc4nn5ccccc5c34)cc2Cl)c1 [GW689066]	37%	0%	0%	0%	0%	3%	14%	0%	0%	3%	0%	0%	0%	0%	0%	7%	0%	0%	9%	0%
O=C(NCCCN1CCCC1=O)c1cnc(NCc2cc(Cl)ccc2Cl)nc1NC1CCNCC1	1%	100%	0%	1%	36%	28%	87%	1%	0%	0%	0%	7%	5%	14%	0%	0%	17%	12%	0%	0%
CCc1nc(-c2cccc(N(C)S(=O)(=O)c3ccccc3)c2)c(-c2ccnc(Nc3ccc(N4CCN(C(C)=O)CC4)nc3)n2)s1 [GSK1645895]	0%	17%	50%	0%	0%	2%	55%	20%	0%	26%	18%	6%	0%	21%	0%	4%	10%	0%	4%	44%
CC(=O)Nc1n[nH]c2ncc(-c3ccccc3)cc12 [SB-548492]	0%	19%	3%	21%	0%	0%	34%	0%	0%	4%	20%	25%	38%	100%	1%	0%	36%	15%	0%	0%
OCCOCCn1ccc2ncnc(Nc3ccc(Oc4cccc(Cl)c4)c(Cl)c3)c21	0%	0%	0%	0%	0%	0%	0%	0%	0%	0%	0%	0%	0%	0%	0%	0%	36%	0%	0%	0%

Reference: publication PMC5540273 (PLoS ONE, 2017)
